A collection of fitness landscapes (doi:10.1126/science.1257360)
The full ranking holds about 140,000 sequences; the median of “enrichment ratio after two sorts for PhoP signalling” is about 0, and the highest 2% start at about 11. The full list was thinned out, with the highest values kept by preference.

B1: PhoQ; a variant is named by its letters at X, in order, P23837 (parent)
chain: MKKLLRLFFPLSLRVRFLLATAAVVLVLSLAYGMVALIGYSVSFDKTTFRLLRGESNLFYTLAKWENNKLHVELPENIDKQSPTMTLIYDENGQLLWAQRDVPWLMKMIQPDWLKSNGFHEIEADVNDTSLLLSGDHSIQQQLQEVREDDDDAEMTHSVAVNVYPATSRMPKLTIVVVDTIPVELKSSYMVWSWFIYVLSANLLLVIPLLWVAAWWSLRPIEALAKEVRELEEHNRELLNPATTRELTSLVRNLNRLLKSERERYDKYRTTLTDLTHSLKTPLXXLQXXLRSLRSEKMSVSDAEPVMLEQISRISQQIGYYLHRASMRGGTLLSRELHPVAPLLDNLTSALNKVYQRKGVNISLDISPEISFVGEQNDFVEVMGNVLDNACKYCLEFVEISARQTDEHLYIVVEDDGPGIPLSKREVIFDRGQRVDTLRPGQGVGLAVAREITEQYEGKIVAGESMLGGARMEVIFGRQHSAPKDE

Variants of: B1
Assay: enrichment ratio after two sorts for PhoP signalling (ratio (wild type AVST 3.29)); higher = more functional
Settings: with PhoP (E. coli)

Variant	enrichment ratio
CLFS	≤ 0.25
WHNW	≤ 0.25
WMSA	≤ 0.25
HCSR	≤ 0.25
TYDS	≤ 0.25
MLEL	≤ 0.25
MVYK	17.6
MVWN	13.3
GVAN	≤ 0.25
MVPA	≤ 0.25
MVAV	11.4
MVPY	≤ 0.25
MVAN	15.8
MVYD	≤ 0.25
MVIV	≤ 0.25
MVYI	≤ 0.25
MVHV	≤ 0.25
MVNL	≤ 0.25
GDLC	1.96
LWEG	≤ 0.25
RTKT	≤ 0.25
QLML	≤ 0.25
KICA	≤ 0.25
LLMY	≤ 0.25
FMIW	≤ 0.25

Variant	enrichment ratio
YMVF	≤ 0.25
NLLC	≤ 0.25
MVAG	12.7
MVMG	1.65
MVTG	≤ 0.25
LDKC	≤ 0.25
PPTY	≤ 0.25
TEGP	≤ 0.25
QEIH	≤ 0.25
TEYH	20.6
TEIH	11.4
TESH	32.2
HPGH	≤ 0.25
HPYH	≤ 0.25
VEIH	≤ 0.25
TETH	10.3
TEES	≤ 0.25
TEGH	18.1
NESH	≤ 0.25
DYRT	≤ 0.25
NIFH	≤ 0.25
YEYG	≤ 0.25
NVTM	≤ 0.25
KSAM	≤ 0.25
KSGM	≤ 0.25

Variant	enrichment ratio
NSAM	≤ 0.25
MMTM	10.9
KSWM	≤ 0.25
TSAM	13.8
MMGM	1.99
TSGM	19.2
TSWM	16.2
TSTM	25.6
MMWM	≤ 0.25
HFPI	≤ 0.25
TFKM	≤ 0.25
INVC	≤ 0.25
KVGI	≤ 0.25
GLDQ	≤ 0.25
DESQ	≤ 0.25
RFAC	≤ 0.25
STGF	11.4
SEGF	12.8
SQGF	0.381
KYMF	≤ 0.25
SEMF	20.6
SRGF	0.392
STMF	11.1
KYGF	≤ 0.25
STHF	≤ 0.25

Variant	enrichment ratio
MQAN	2.41
VFHF	≤ 0.25
QYTY	≤ 0.25
GGWG	≤ 0.25
IALA	≤ 0.25
AVFF	≤ 0.25
YVCH	0.383
GERH	≤ 0.25
DKRH	≤ 0.25
SRLM	8.53
LTLM	2.03
SILM	0.906
GTLM	14.5
SNLM	12
GYLM	≤ 0.25
HILM	≤ 0.25
SLLM	6.84
GALM	12.1
GMLM	1.25
SELM	15.6
SFLM	4.5
SPGC	≤ 0.25
GWTC	≤ 0.25
WFGV	≤ 0.25
IFGQ	≤ 0.25

Variant	enrichment ratio
VSCI	7.51
VLVC	≤ 0.25
SCAA	5.68
PIFW	1.39
LQRE	≤ 0.25
NQHW	≤ 0.25
ITLM	8.61
SALM	12.7
GCLM	16.5
ATLM	21.4
QCLM	≤ 0.25
VCLM	4.34
TTLM	16.5
YTLM	9.3
IILM	0.265
KQLM	≤ 0.25
YLIN	≤ 0.25
MTRF	≤ 0.25
FHGK	≤ 0.25
PTLY	≤ 0.25
EFRH	≤ 0.25
APYT	≤ 0.25
YSRL	≤ 0.25
LVSS	≤ 0.25
DSTR	≤ 0.25

Variant	enrichment ratio
IRCW	≤ 0.25
TYHN	≤ 0.25
GEDL	≤ 0.25
VYLM	≤ 0.25
MCLM	6.74
VNLM	22.6
GIYR	≤ 0.25
VFLM	≤ 0.25
TNLM	2.74
GNLM	17.5
LNLM	≤ 0.25
GFLM	2.69
GILM	15.7
GIPM	≤ 0.25
MNLM	15.1
AYGP	≤ 0.25
WTPP	≤ 0.25
ECHD	≤ 0.25
DMYC	≤ 0.25
TAWF	5.36
GYWP	≤ 0.25
GPLY	≤ 0.25
STLM	11.2
GKVM	≤ 0.25
MPLM	≤ 0.25

Variant	enrichment ratio
MNIM	12.3
MMLM	≤ 0.25
MNCK	≤ 0.25
MNPM	≤ 0.25
SPLM	≤ 0.25
GKLA	≤ 0.25
MTLM	13.8
GKLM	12.5
WSKW	≤ 0.25
HRWY	≤ 0.25
RRQK	≤ 0.25
PAKQ	≤ 0.25
VEYL	≤ 0.25
MFKL	≤ 0.25
KGPS	≤ 0.25
KVQA	≤ 0.25
SVTV	11.3
SAMF	14.8
KFTV	≤ 0.25
SDTV	13.5
SVDV	≤ 0.25
SMDV	≤ 0.25
SMTV	11.4
SYTV	0.308
KAMF	≤ 0.25

Variant	enrichment ratio
SRTV	≤ 0.25
NAMF	≤ 0.25
KITV	≤ 0.25
YFHI	≤ 0.25
TFLR	0.372
GGFA	≤ 0.25
GQMI	≤ 0.25
LTAP	≤ 0.25
RPSV	≤ 0.25
WEGK	≤ 0.25
QYAI	≤ 0.25
TETV	17.9
STMD	9.32
AKTV	5.31
SITV	11.8
KYTV	≤ 0.25
SQGD	≤ 0.25
NETV	8.86
SQMD	17.4
KSTV	≤ 0.25
TKTV	20
QETV	≤ 0.25
SPTV	≤ 0.25
